Laboratory results published in ChEMBL document CHEMBL4303097 (2020).
Over roughly 1,500 compounds, “Inhibition index” has its median near 0.17; the highest 2% begin near 1.3. This excerpt belongs to a sample that is enriched for the highest values.

What follows are compounds tested on SARS-CoV-2 (assay: Inhibition of cell viability relative to arbidol control (inhibition index > 1 indicates higher activity) measured by fluorescence (OD590nm) in Vero E6 cells infected with SARS-CoV-2 (strain BavPat1) at MOI 0.002 after 72hrs).
Type: functional, Chlorocebus sabaeus, Vero C1008

Compound | Inhibition index
C[C@]12CCC(=O)C=C1CC[C@@H]1[C@@H]2C(=O)C[C@]2(C)C(=O)CC[C@@H]12 [ADRENOTERONE] | 0.3653
CC(=O)O.O=C(NCC1CCCCN1)c1cc(OCC(F)(F)F)ccc1OCC(F)(F)F (stereo not given) [FLECAINIDE ACETATE] | 0.049
C[C@]12CCC(=O)C=C1CC[C@@H]1[C@@H]2[C@@H](O)C[C@@]2(C)[C@H]1CC[C@]2(O)C(=O)CO [HYDROCORTISONE] | 0.1194
CN(C)CCCN1c2ccccc2[S+]([O-])c2ccc(Cl)cc21 (stereo not given) [CHLOROPROMAZINE SULFOXIDE] | 0.938
C[C@H](CCc1ccccc1)NC[C@H](O)c1ccc(O)c(C(N)=O)c1 [DILEVALOL] | 1.277
Brc1c(NC2=NCCN2)ccc2nccnc12.O=C(O)C(O)C(O)C(=O)O | 0.355
CC(C)n1c(/C=C/[C@H](O)C[C@H](O)CC(=O)[O-])c(-c2ccc(F)cc2)c2ccccc21.[Na+] | -0.06663
Cc1ccc(/C(=C\CN2CCCC2)c2ccccn2)cc1.Cl | 0.8569
Cc1[nH]cnc1CN1CCc2c(c3ccccc3n2C)C1=O.Cl [ALOSETRON HYDROCHLORIDE] | 0.152
Cl.Cl.Fc1ccc(C(OCCN2CCN(CCCc3ccccc3)CC2)c2ccc(F)cc2)cc1 | -0.1375
O=C(O)Cc1ccccc1Oc1ccc(Cl)cc1Cl [FENCLOFENAC] | 0.3257
CC(=O)OCC1=C(C(=O)[O-])N2C(=O)[C@@H](NC(=O)Cc3cccs3)[C@H]2SC1.[Na+] [CEPHALOTHIN SODIUM] | 0.1149
CN1CCC(=C2c3ccccc3CCc3cccnc32)CC1.O=C(O)/C=C\C(=O)O.O=C(O)/C=C\C(=O)O [AZATADINE MALEATE] | 0.8296
CCOc1nc2cccc(C(=O)O)c2n1Cc1ccc(-c2ccccc2-c2nnn[nH]2)cc1 | 1.166
C[C@@H]1C[C@H]2[C@@H]3C[C@H](F)C4=CC(=O)C=C[C@]4(C)[C@@]3(Cl)[C@@H](O)C[C@]2(C)[C@H]1C(=O)COC(=O)C(C)(C)C [CLOCORTOLONE PIVALATE] | 0.111
Nc1nc2[nH]cc(CCc3ccc(C(=O)N[C@@H](CCC(=O)[O-])C(=O)[O-])cc3)c2c(=O)[nH]1.[Na+].[Na+] [PEMETREXED DISODIUM] | 0.05416
CC(C)NCC(O)COc1cccc2[nH]c3ccccc3c12 (stereo not given) [CARAZOLOL] | 0.7194
Cl.N=C(N)NC(=N)NCCc1ccccc1 [PHENFORMIN HYDROCHLORIDE] | -0.07157
CC(C)NC[C@@H](O)c1ccc(O)c(O)c1.O=C(O)C(O)C(O)C(=O)O | 0.1733
CCC(=O)OC(OP(=O)(CCCCc1ccccc1)CC(=O)N1C[C@H](C2CCCCC2)C[C@H]1C(=O)O)C(C)C (stereo not given in full) | 1.038

Compound | Inhibition index
CC(C)NCC(O)c1cc(O)cc(O)c1.CC(C)NCC(O)c1cc(O)cc(O)c1.O=S(=O)(O)O (stereo not given) [METAPROTERENOL SULFATE] | 0.06285
CC1(C)O[C@@H]2C[C@H]3[C@@H]4CCC5=CC(=O)C=C[C@]5(C)[C@H]4[C@@H](O)C[C@]3(C)[C@]2(C(=O)CO)O1 [DESONIDE] | 1.58
CCC(=O)O[C@]1(C(=O)SCF)[C@H](C)C[C@H]2[C@@H]3C[C@H](F)C4=CC(=O)C=C[C@]4(C)[C@@]3(F)[C@@H](O)C[C@@]21C [FLUTICASONE PROPIONATE] | 0.5757
CC(Cc1ccccc1)NCCC(c1ccccc1)c1ccccc1.CC(O)C(=O)O (stereo not given) | -0.1094
CCN(CC)CCNC(=O)c1ccc(N)cc1.Cl [PROCAINAMIDE HYDROCHLORIDE] | 0.2557
CCOc1ccc2nc(S(N)(=O)=O)sc2c1 [ETHOXZOLAMIDE] | 2.099
C#C[C@]1(OC(C)=O)CC[C@H]2[C@@H]3CCC4=CC(=NO)CC[C@@H]4[C@H]3CC[C@@]21CC | -0.3327
Cl.Oc1ccc2c3c1O[C@H]1[C@@H](O)CC[C@@]4(O)[C@@H](C2)N(CC2CCC2)CC[C@]314 [NALBUPHINE HYDROCHLORIDE] | 0.2089
CN(C)CCC(c1ccc(Br)cc1)c1ccccn1.O=C(O)/C=C\C(=O)O (stereo not given) [BROMPHENIRAMINE MALEATE] | 0.3833
C[C@]12CC[C@H]3[C@@H](CCC4=CC(=O)CC[C@@]43C)[C@@H]1CC[C@@H]2C(=O)CO [DESOXYCORTICOSTERONE] | 0.868
CC[C@]12CCCN3CCc4c(n(c5ccccc45)[C@@](O)(C(=O)OC)C1)[C@@H]32 [VINCAMINE] | 0.1041
CCCCc1oc2ccccc2c1C(=O)c1cc(I)c(OCCN(CC)CC)c(I)c1.Cl [AMIODARONE HYDROCHLORIDE] | -0.1051
COCCCOc1ccnc(C[S+]([O-])c2nc3ccccc3[nH]2)c1C.[Na+] (stereo not given) | 0.5892
CCN(CC)Cc1cc(Nc2ccnc3cc(Cl)ccc23)ccc1O.Cl.Cl.O.O [AMODIAQUINE HYDROCHLORIDE] | 0.1282
CC(C)(CO)[C@@H](O)C(=O)NCCCC(=O)O.CC(C)(CO)[C@@H](O)C(=O)NCCCC(=O)O.[Ca+2] | 0.08003
CN1CCc2cccc3c2[C@H]1Cc1ccc(O)c(O)c1-3.CN1CCc2cccc3c2[C@H]1Cc1ccc(O)c(O)c1-3.Cl.Cl.O [APOMORPHINE HYDROCHLORIDE] | 0.4481
CN1CCC(=C2c3ccccc3CC(=O)c3sccc32)CC1.O=C(O)/C=C/C(=O)O [KETOTIFEN FUMARATE] | 0.837
CN(C)CCCN1c2ccccc2Sc2ccccc21.Cl [PROMAZINE HYDROCHLORIDE] | 1.161
COc1c(-c2ccc3cc(NS(C)(=O)=O)ccc3c2)cc(-n2ccc(=O)[nH]c2=O)cc1C(C)(C)C [DASABUVIR] | 0.184
C[C@H]1O[C@@H](O[C@H]2[C@@H](O)C[C@H](O[C@H]3[C@@H](O)C[C@H](O[C@H]4CC[C@@]5(C)[C@H](CC[C@@H]6[C@@H]5C[C@@H](O)[C@]5(C)[C@@H](C7=CC(=O)OC7)CC[C@]65O)C4)O[C@@H]3C)O[C@@H]2C)C[C@H](O)[C@@H]1O [DIGOXIN] | 0.2267
